Test results reported in PubChem BioAssay (Tox21).
Results filed as inconclusive are left out. A number with no mark means an inactive call. Activity calls are given as the source filed them. Calls come from the whole dose curve; as a rule, active = well fitted cell-killing curve with a large enough effect in the repeat runs; inconclusive = weak or mixed curves, or effect the other way; inactive = flat fitted curve, though single readings scatter.

Test: qHTS assay to identify small molecule antagonists of the androgen receptor (AR) signaling pathway using the MDA cell line - cell viability counter screen (AID 743041; note: nearly all actives have a fitted effect of over 45% in size)
Settings: MDA-kb2 viability, CellTiter-Fluor, 16 h, cells co-treated with R1881 androgen agonist; series mostly up to 70.3 µM; viability change, negative = cytotoxic: at the top concentration
Excerpt: National Center for Advancing Translational Sciences [NCATS]
NIH Chemical Genomics Center [NCGC]
U.S. Environmental Protection Agency [EPA]
National Institutes of Environmental Health Sciences [NIEHS]
National Toxicology Program [NTP]
U.S. Food and Drug Administration [FDA]
Androgen receptor (AR), a nuclear hormone receptor, plays a critical role in AR-dependent prostate cancer and other androgen related diseases. Endocrine disrupting chemicals (EDCs) and their interactions with steroid hormone receptors like AR may cause disruption of normal endocrine function as well as interfere with metabolic homeostasis, reproduction, developmental and behavioral functions. To identify the compounds that inhibit AR signaling, MDA-kb2 AR-luc cell line (from ATCC, deposited by Wilson et al.) was used to screen the Tox21 10K compound library. MDA-kb2 AR-luc cell line is human breast carcinoma cell line that was stably transfected with a luciferase reporter gene under control of the MMTV promoter containing response elements for both androgen receptor (AR) and glucocorticoid receptor (GR). The cytotoxicity of the Tox21 compound library against the MDA-kb2 AR-luc cell line was tested in parallel by measuring the cell viability using CellTiter-Fluor assay (Promega, Madison, WI) in the same wells.
Tox21 Assay Protocol Summary:
MDA-kb2 AR-luc cells were dispensed at 3,000 cells/4 uL/well of culture medium into white wall/solid-bottom 1536-well plates using a Multidrop Combi (ThermoFisher Scientific, Waltham, MA) dispenser. After the assay plates were incubated at a 37C and 0% CO2 for 5 hr, 23 nL of compounds dissolved in DMSO, positive controls or DMSO only was transferred to the assay plate by a Pintool station (Kalypsys, San Diego, CA), followed by addition of 1 uL of agonist (R1881) in culture medium using a Bioraptr Flying Reagent Dispenser (FRD) workstation (Beckman Coulter, Indianapolis, IN, USA). The plates were incubated at a 37C and 0% CO2 for 16 h. After 15.5 h incubation, 1uL of CellTiter-Fluor reagent (Promega) was added using a Bioraptr FRD to each plate for measuring cytotoxicity. The fluorescence intensity was quantified on a ViewLux plate reader (PerkinElmer, Shelton, CT) following 30 min incubation at 37C and 0% CO2.
% is set by controls: 0 for no effect and ±100 for the full control effect; potency is the fitted concentration of half-maximal effect.

Compound | viability change, negative = cytotoxic | Potency
C[C@H]1[C@@H]2Cc3ccc(O)cc3[C@@]1(C)CCN2C | -0.616% [at 260 µM] | 
CCCBr | -1.75% | 
CN(C1CCCCC1)C1CCCCC1 | -1.87% | 
CCC(C)(C)O | -1.47% | 
O=C(O)C(O)C(O)C(=O)O (stereo not given) | 1.72% | 
CCCCC(CC)CO[N+](=O)[O-] (stereo not given) | 2.85% | 
NP(N)(=O)NC(=O)c1ccc(F)cc1 | 11.3% | 
CCCCCCCCCCCCCCCl | -2.07% [at 95 µM] | 
NNCCO | 4.03% | 
CCCN(CCC)c1c([N+](=O)[O-])cc(C(C)C)cc1[N+](=O)[O-] |  | inactive
CCOC(=O)C1OC1(C)c1ccccc1 (stereo not given) |  | inactive
CCCCCCCCP(=O)(O)O | 0.339% | 
Clc1ccc2ccccc2c1 | 1.44% [at 95 µM] | 
O=C(O)C(F)(F)C(F)(F)C(F)(F)C(F)(F)C(F)(F)C(F)(F)C(F)(F)C(F)(F)F | 0.492% | 
CCCN(CCOc1c(Cl)cc(Cl)cc1Cl)C(=O)n1ccnc1 |  | inactive
CCOP(=S)(S)OCC | -1.36% [at 95 µM] | 
COC(=O)Cc1ccccc1 | 5.88% | 
OCC1CO1 (stereo not given) |  | inactive
O=C(Cl)OCCOCCOC(=O)Cl | 9.02% | 
CC(Oc1cccc(Cl)c1)C(=O)O (stereo not given) | 2.6% | 

Compound | viability change, negative = cytotoxic | Potency
O=C(O)COc1cc(Cl)c(Cl)cc1Cl |  | inactive
OC[P+](CO)(CO)CO |  | inactive
CCOP(=O)(O)C(N)=O | 2.27% | 
CC(C)(C)OOC(C)(C)CCC(C)(C)OOC(C)(C)C | -1.06% | 
C=CCOC(=O)C(C)(C)OC(=O)c1cc(-n2c(=O)cc(C(F)(F)F)n(C)c2=O)ccc1Cl | -5.74% | 
C=CCSSCC=C | 6.57% | 
C=CCOCC1CO1 (stereo not given) | 2.46% | 
O=C1c2ccccc2C(=O)N1SC(Cl)(Cl)Cl |  | 21.7 µM (active)
CCC1(CC)C(=O)NC(=O)NC1=O | 1.64% | 
CCc1ccccc1N | -3.21% | 
CC(C)c1ccc(NC(=O)N(C)C)cc1 | 8.49% | 
CN(C)C(=O)Nc1cccc(OC(=O)NC(C)(C)C)c1 | 0.529% | 
CCOC(=O)c1cn2nc(OP(=S)(OCC)OCC)cc2nc1C | -2.92% | 
CCN(C(C)=O)c1cccc(-c2ccnc3c(C#N)cnn23)c1 | 3.26% | 
CCNC(=O)NC(=O)/C(C#N)=N/OC | -14.5% | 
COc1ccc(C(=O)c2c(C)n(CCN3CCOCC3)c3ccccc23)cc1 | 0.173% | 
COCc1cnc(C2=NC(C)(C(C)C)C(=O)N2)c(C(=O)O)c1 (stereo not given) | 6.53% | 
CC(C)OC(=O)Cc1ccccc1 | -4.6% [at 95 µM] | 
CCOP(=O)(SC(C)CC)N1CCSC1=O (stereo not given) | 0.632% | 
C=CCc1ccccc1O | 0.226% | 
